Source: PubChem BioAssay AID686921 (National Center for Advancing Translational Sciences (NCATS), 2013)
The source made the active and inactive calls. Calls follow the shape of the dose curve; as a rule, active = well fitted curve in the direction sought with a large enough effect; inconclusive = small, poorly fitted or top-dose-only effect, or another doubt; inactive = no such curve, though single readings can be large or run the other way.

Experiment: qHTS screen for inhibitors of ELG1-dependent DNA repair in human embryonic kidney (HEK293T) cells expressing luciferase-tagged ELG1: 5FU Viability Assay for probe SAR
Conditions: HEK293T ELG1-luc, CellTiter-Glo viability, 16 h; series mostly up to 46.1 µM; activity change, negative = inhibition: at the top concentration
Description: Cancer cells divide rapidly compared to normal cells in the body. During cell division, cancer cells need to duplicate their genome by DNA replication. The failure of genome duplication leads to cancer cells' death. Therefore, inhibitors of DNA replication could specifically kill cancer cells. Based on this concept, many chemotherapeutic agents were developed and have been used to treat cancer patients. However, there are a limited number of agents available in the clinical setting, and some of those that do exist have low efficacy and severe side effects. Therefore, if we can find the compounds that effectively block DNA replication either by directly damaging DNA or by inhibiting other cellular mechanisms, the options for cancer treatment will be broadened. With this in mind, we developed a quantitative high-throughput ELG1-luciferase reporter gene assay. Small molecules that specifically block ELG1 function in response to DNA damage can be identified by monitoring the suppression of luciferase activity. Since ELG1 defines a pathway for repairing DNA damage, agents blocking ELG1 function can be used to sensitize cancer cells to chemotherapeutic agents whose mechanism of action involves the induction of DNA damage. Cytotoxicity of the active compounds in the ELG1 qHTS assay (AID 493107) was assessed using the CellTiter-Glo Luminescent Cell Viability Assay kit (Promega, USA). CellTiter-Glo measures the intracellular ATP present in metabolically active cells using Ultra-Glo as the luciferase to detect ATP levels. In brief, the luciferase in the buffer catalyzes the oxidation of luciferin to oxyluciferin and light which is dependent on ATP. […] DMSO and wells with media alone were used as positive and negative controls, respectively. Inactivity to this assay is the desirable outcome. NIH Molecular Libraries Probe Production Network [MLPCN] NIH Chemical Genomics Center [NCGC] MLPCN Grant: R03 MH092164 Assay Provider: Kyungjae Myung, NHGRI, NIH
ELG1-luc HEK293T cells will be seeded in 1536-well plates at a density of 2,000 cells/well. Approximately 5 hours after plating, compounds will be added to the plate by pin tool transfer and 5-fluorouridine will be added by FRD dispenser (final concentration of 5-fluorouridine =10 µM). 16 hours following the addition of the compounds, cell viability will be measured using CellTiter Glo.
For `c1ccc2c(Nc3ccn[nH]3)nc(-c3ccncc3)nc2c1`, the “activity change, negative = inhibition” value was -25.2% (inactive). With `Fc1cc(Nc2nc(-c3ccncc3)nc3ccccc23)ccc1-c1cc(F)c(F)c(F)c1` the “activity change, negative = inhibition” value was 9.22% (inactive). For `Fc1ccc(Nc2nc(-c3ccncc3F)nc3ccccc23)cc1F`, the “activity change, negative = inhibition” value was 29.9% (inactive). In the case of `Fc1cc(Nc2nc(-c3ccncc3)nc3ccccc23)ccc1-c1cn[nH]c1`, the “activity change, negative = inhibition” value is reported as 30.4% (inactive). For `Fc1ccc(-c2ccc(Nc3nc(-c4ccncc4)nc4ccccc34)cc2F)c(Cl)c1`, the “activity change, negative = inhibition” value was -26.9% (inactive). With `Cc1noc(C)c1-c1ccc(Nc2nc(-c3ccncc3)nc3ccccc23)cc1F` the “activity change, negative = inhibition” value was -90.5% (inactive). In the case of `Fc1ccc(Nc2nc(-c3ccncc3Cl)nc3ccccc23)cc1F`, the “activity change, negative = inhibition” value is reported as 35.1% (inactive). In the case of `COc1cc(Nc2nc(-c3ccncc3)nc3ccccc23)ccc1F`, the outcome is reported as “inactive”. For `COc1cc(Nc2nc(-c3ccncc3)nc3ccccc23)ccc1NS(C)(=O)=O`, the “activity change, negative = inhibition” value was 27.9% (inactive). For `Nc1cc(-c2nc(Nc3ccc(F)c(F)c3)c3ccccc3n2)ccn1`, the “activity change, negative = inhibition” value was 50.6% (inactive). For `CN1CCN(c2ccc(Nc3nc(-c4ccncc4)nc4ccccc34)cc2F)CC1`, the “activity change, negative = inhibition” value was 11.4% (inactive). With `Fc1cc(Nc2nc(-c3ccncc3)nc3ccccc23)ccc1N1CCCCC1` the “activity change, negative = inhibition” value was -92.1% (inactive). For `COc1ccc(-n2c(C)c(C(C)=O)c3cc(O)ccc32)cc1`, the “activity change, negative = inhibition” value was -9.12% (inactive). For `Fc1cccc(Nc2nc(-c3ccncc3)nc3ccccc23)c1`, the “activity change, negative = inhibition” value was 20.6% (inactive). For `COc1cc(Nc2nc(-c3ccncc3)nc3ccccc23)ccc1N1CCN(C)CC1`, the “activity change, negative = inhibition” value was 4.29% (inactive). For `Fc1ccc(Nc2nc(-c3ccnc(N4CCCCC4)c3)nc3ccccc23)cc1F`, the “activity change, negative = inhibition” value was 4.06% (inactive). With `COc1ccc(-c2nc(Nc3ccc(F)c(F)c3)c3ccccc3n2)cc1` the “activity change, negative = inhibition” value was -12.5% (inactive). For `Fc1cc(-c2nc(Nc3ccc(F)c(F)c3)c3ccccc3n2)ccn1`, the “activity change, negative = inhibition” value was 22.8% (inactive). In the case of `COc1ccc(-c2ccc(Nc3nc(-c4ccncc4)nc4ccccc34)cc2F)cc1F`, the “activity change, negative = inhibition” value is reported as 4.42% (inactive). With `Cc1nc2ccc(Nc3nc(-c4ccncc4)nc4ccccc34)cc2s1` the “activity change, negative = inhibition” value was 30.3% (inactive). For `Fc1cc(Nc2nc(-c3ccncc3)nc3ccccc23)ccc1-c1ccc(F)c(F)c1F`, the “activity change, negative = inhibition” value was 20.8% (inactive). In the case of `Cc1ccc(Nc2nc(-c3ccncc3)nc3ccccc23)cc1F`, the “activity change, negative = inhibition” value is reported as 10.7% (inactive). With `COc1ccc(-n2c(C)c(C(C)=O)c3ccccc32)cc1` the outcome was “inactive”.
